From PubChem BioAssay
PLK1 PBD inh: blocks phosphopeptide binding to human PLK1 polo-box domain. AID 720504. hit rate 2.8% among 360,000. Potency, µM, inactives show max response, negative = inhibition, most hits filed as inhibitors. Plk1 PBD binding of FITC phosphopeptide, fluorescence polarization; note: series mostly up to about 57 µM; % is set by controls: 0 for no effect and ±100 for the full control effect; nearly all actives have a fitted effect of over 65% in size
G9a block: blocks human histone lysine methyltransferase G9a. G9a H3K9 monomethylation, AlphaScreen, 2 h. Potency, µM (top dose mostly 102 µM), for the others: at the top dose activity, negative = inhibition, most hits filed as inhibitors. hit rate 8.8% among 350,000. AID 504332; note: % is set by controls: 0 for no effect and ±100 for the full control effect; nearly all actives have a fitted effect of over 75% in size
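Using a bead-based AlphaScreen, monomethylated H3K9 product from 2 h room-temperature reactions (G9a 20 nM, peptide 500 nM, SAM 20 uM) was detected with 0.5 ug/mL rabbit anti-H3K9me1 antibody.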
12-LOX inh: blocks human arachidonate 12S-lipoxygenase. P18054. purified 12hLO, xylenol orange hydroperoxide absorbance. Potency, µM (doses to about 108 µM), inactives show at the highest dose activity change, negative = inhibition, actives largely listed as inhibitors. hit rate 1.1% among 580,000. AID 1671190; note: % is set by controls: 0 for no effect and ±100 for the full control effect
Target sequence (P18054 whole entry, looked up): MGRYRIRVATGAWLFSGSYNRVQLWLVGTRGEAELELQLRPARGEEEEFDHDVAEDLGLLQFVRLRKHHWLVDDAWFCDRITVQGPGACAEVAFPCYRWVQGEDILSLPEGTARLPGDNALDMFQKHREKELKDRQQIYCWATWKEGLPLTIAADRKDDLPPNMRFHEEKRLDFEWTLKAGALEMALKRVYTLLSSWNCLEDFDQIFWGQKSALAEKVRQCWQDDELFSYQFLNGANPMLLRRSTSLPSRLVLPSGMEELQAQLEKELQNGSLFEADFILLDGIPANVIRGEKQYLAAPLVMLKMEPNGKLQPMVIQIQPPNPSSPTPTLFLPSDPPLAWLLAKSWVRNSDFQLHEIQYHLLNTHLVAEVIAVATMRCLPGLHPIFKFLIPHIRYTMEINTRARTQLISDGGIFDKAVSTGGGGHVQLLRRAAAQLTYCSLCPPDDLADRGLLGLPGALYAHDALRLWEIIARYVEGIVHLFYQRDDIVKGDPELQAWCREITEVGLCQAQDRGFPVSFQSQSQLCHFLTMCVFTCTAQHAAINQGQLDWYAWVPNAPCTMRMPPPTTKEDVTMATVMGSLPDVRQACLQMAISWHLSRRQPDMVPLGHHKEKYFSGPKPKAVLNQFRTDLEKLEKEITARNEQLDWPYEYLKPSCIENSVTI
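Purified human 12hLO at 150 nM in 25 mM Hepes, 0.01% Triton X-100, pH 7.0, preincubated 15 min at room temperature with compound. Reaction started with 40 uM arachidonic acid, 30 min at room temperature. Hydroperoxide measured by Fe-xylenol orange, 573/405 nm absorbance ratio.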
JMJD2A Tudor: JMJD2A Tudor domain (human) inhibition | O75164 | AlphaScreen JMJD2A-Tudor / H3K4me3 peptide binding | Potency, µM (doses to about 114 µM), without a hit: at the top dose activity change, negative = inhibition, actives largely listed as inhibitors | hit rate 4.4% among 390,000; note: % is set by controls: 0 for no effect and ±100 for the full control effect; nearly all actives have a fitted effect of over 50% in size
HP1b binding inh: inhibitors of HP1-beta chromodomain binding to methylated histone tails; hit rate 0.56% among 390,000; P83916; AlphaScreen HP1-beta / biotin-H3K9me3 peptide binding; Potency, µM (series often up to 114 µM), without a hit: at the top dose activity change, negative = inhibition, hits mostly inhibitors; AID 540317; note: nearly all actives have a fitted effect of over 70% in size
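Compound inhibition of the preformed complex between 50 nM HP1-beta and 50 nM biotinylated H3K9me3 peptide was read by AlphaScreen. Buffer was PBS pH 7.4 with 0.01% Tween-20. Incubations ran 30 min at room temperature, with 10 ug/mL donor/acceptor beads.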
BAZ2B inh: BAZ2B (human) inhibition | Q9UIF8 | AlphaScreen BAZ2B-H3K14Ac peptide displacement | Potency, µM (highest dose often 114 µM), for the others: top-dose activity change, negative = inhibition, most hits filed as inhibitors | hit rate 4.4% among 360,000; note: % is set by controls: 0 for no effect and ±100 for the full control effect; nearly all actives have a fitted effect of over 60% in size
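AlphaScreen displacement of biotin-H3(5-23)K14Ac peptide (50 nM final) from BAZ2B (50 nM final) in PBS pH 7.4, 0.01% Tween-20; complex preformed 30 min RT, then compounds (top 110 uM) 30 min RT, beads 20 min dark.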
* marks the source's active call; other numbers are inactive results; [ ] = remark or other dose. Sampled rows, rich in hits. Any-hit rate of the full collection: about 9%. Calls come from the whole dose curve; as a rule, active = well fitted curve in the direction sought with a large enough effect; inconclusive = small, poorly fitted or top-dose-only effect, or another doubt; inactive = no such curve, though single readings can be large; an effect the other way counts as inactive or inconclusive. Potency is the fitted concentration of half-maximal effect.

For O=c1c(-c2ccccc2)nc2ccccc2n1C(c1ccccc1)c1nc2ccccc2[nH]1 (configuration not stated) the results were PLK1 PBD inh -18% and 12-LOX inh 0%.
For CCC(=O)N1CCc2cc(S(=O)(=O)CCC(=O)Nc3ccc(CC)cc3)ccc21 the results were PLK1 PBD inh -4%, G9a block inconclusive, 12-LOX inh 0%, JMJD2A Tudor -2%, HP1b binding inh 18% and BAZ2B inh 6%.
Screening COc1cc(C2C(C(C)=O)=C(O)C(=O)N2CCc2c[nH]c3ccccc23)ccc1O (configuration not stated) returned PLK1 PBD inh -8%, G9a block 50µM*, 12-LOX inh -5%, JMJD2A Tudor 100µM*, HP1b binding inh -8% and BAZ2B inh inconclusive.
For O=C(/C=N/O)NCc1cccnc1 the results were PLK1 PBD inh -1%, G9a block inconclusive, 12-LOX inh 10%, JMJD2A Tudor -8%, HP1b binding inh 21% and BAZ2B inh -26%.
For O=C(N/N=C/c1cn(-c2cccs2)nc1-c1ccccc1)c1ccccc1Br the results were PLK1 PBD inh -5%, G9a block 5%, 12-LOX inh -12%, JMJD2A Tudor -26%, HP1b binding inh 28% and BAZ2B inh -3%.
C/C(CCc1ccccc1)=N\NC(=S)NCCc1ccccc1 was read as PLK1 PBD inh -8%, G9a block inconclusive, 12-LOX inh 40µM*, JMJD2A Tudor inconclusive, HP1b binding inh -22% and BAZ2B inh 40µM*.
For O=c1cc(O)nc(-c2ccc(Cl)cc2)s1 the results were PLK1 PBD inh inconclusive, G9a block 28µM*, 12-LOX inh 45µM*, JMJD2A Tudor -18%, HP1b binding inh -12% and BAZ2B inh -36%.
Clc1ccc(-n2nnnc2C2(Nc3ccccc3)CCCCC2)cc1 was read as 12-LOX inh -8%.
`CNc1cc(N2CCCCCC2)ccc1[N+](=O)[O-]` gave PLK1 PBD inh -6%, G9a block -45%[12.7 µM], 12-LOX inh -16%, JMJD2A Tudor inconclusive, HP1b binding inh inconclusive and BAZ2B inh inconclusive.
For COc1ccccc1/C(C)=N/NC(=S)NCc1ccccc1 the results were PLK1 PBD inh 2%, G9a block -46%, 12-LOX inh 40µM*, JMJD2A Tudor inconclusive, HP1b binding inh -20% and BAZ2B inh inconclusive.
`CC1CN(CCCCOc2ccc(Cl)c3ccccc23)CC(C)O1` (configuration not stated) gave PLK1 PBD inh 8%, 12-LOX inh inconclusive, JMJD2A Tudor 11µM*, HP1b binding inh -33% and BAZ2B inh inconclusive.
CCOC(=O)C1=C(c2ccccc2)OC(N)=C(C#N)C1c1ccco1 (configuration not stated) was read as PLK1 PBD inh 2%, G9a block 45µM*, 12-LOX inh 0%, JMJD2A Tudor -3%, HP1b binding inh 41% and BAZ2B inh 5%.
For CCOC(=O)c1[nH]c2ccccc2c1NC(=O)c1ccc(C)c(C)c1 the results were G9a block inconclusive, 12-LOX inh -15%, JMJD2A Tudor -11%, HP1b binding inh 30% and BAZ2B inh -1%.
CCCCNC(=S)NN was read as 12-LOX inh 5%.
`COc1ccc(-c2c(C)c3ccc(OC(=O)c4ccco4)cc3oc2=O)cc1` gave 12-LOX inh 5%.
For CC(C)NC(=O)C1CCN(Cc2cccc(Oc3ccccc3)c2)CC1 the results were PLK1 PBD inh -5%, 12-LOX inh inconclusive, JMJD2A Tudor 22µM*, HP1b binding inh inconclusive and BAZ2B inh inconclusive.
`C=CCOc1ccc(CNC(C)(C)C)cc1OC` gave PLK1 PBD inh -8%, G9a block -3%[59 µM], 12-LOX inh 9%, JMJD2A Tudor -7%, HP1b binding inh 25% and BAZ2B inh -21%.
For CC(C)c1ccc2c(c1)CC[C@H]1[C@](C)(CN)CCC[C@]21C the results were PLK1 PBD inh -2%, 12-LOX inh inconclusive, JMJD2A Tudor -23% and HP1b binding inh 3%.
Screening O=C(CN(Cc1ccccc1Cl)C(=O)c1csnn1)NCc1ccc(F)cc1 returned PLK1 PBD inh -13%, G9a block 12%, 12-LOX inh 15%, JMJD2A Tudor -7%, HP1b binding inh -4% and BAZ2B inh 3%.
`COc1cccc(CN2Cc3cc(NS(=O)(=O)c4ccccc4)ccc3OCC2=O)c1OC` gave 12-LOX inh 10µM*.
For Cc1cccc(-c2nc(CNC(=O)c3ccco3)cs2)c1 the results were PLK1 PBD inh -15%, G9a block 50µM*, 12-LOX inh 33%, JMJD2A Tudor -9%, HP1b binding inh 37% and BAZ2B inh -14%.
CC1(c2ccccc2)N(Cc2ccccc2)C(=O)OC12CCN(Cc1cccnc1N)CC2 (configuration not stated) was read as 12-LOX inh -2%.
For C=CCn1c(SCC(=O)c2c(N)n(C)c(=O)n(C)c2=O)nc2sc(C)c(C)c2c1=O the results were PLK1 PBD inh -8%, G9a block -10%, 12-LOX inh -3%, JMJD2A Tudor -9%, HP1b binding inh 47% and BAZ2B inh -29%.
Screening Cc1cc(C)n(CCCO)c(=O)c1C#N returned PLK1 PBD inh 3%, G9a block -18%[0.0925 µM], 12-LOX inh 4%, JMJD2A Tudor 2%, HP1b binding inh 9% and BAZ2B inh 15%.
`COC(=O)C1=C(CCc2ccccc2)NC(=O)NC1c1ccc(Cl)cc1` (configuration not stated) gave PLK1 PBD inh -20%, 12-LOX inh 35µM*, JMJD2A Tudor -29% and HP1b binding inh 10%.
CCCC(=O)NC(c1ccco1)c1c(O)ccc2ccccc12 (configuration not stated) was read as PLK1 PBD inh -19%, G9a block 13µM*, 12-LOX inh -7%, JMJD2A Tudor -35%, HP1b binding inh -5% and BAZ2B inh -27%.
For CC1CCCC(C)N1C(=O)c1ccccc1 (configuration not stated) the results were 12-LOX inh 1%.
